The values that follow come from PubChem BioAssay (EPA / NIEHS).

Structures are written as SMILES. Calls of active or inactive are those of the source. Rule for the calls: active = hit-call score of the fitted dose curve at least 0.9, where 1 is the maximum; inactive = score below 0.9.

The target of assay [1] is Retinoic acid receptor alpha (Homo sapiens) (UniProt P10276). Put plainly: ATG_DR5_RAR_CIS: Attagene CIS-FACTORIAL HepG2 Assay for human Retinoic Acid Receptor Alpha (RARE), DR5 submotif (AID 2282934). The following applies: HepG2 Attagene cis-factorial RARE DR5 reporter, mRNA; actives raise or lower the signal. The gist of the method:
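Endpoint fitted in both directions relative to DMSO as negative control. It reflects DR5 cis-element reporter mRNA induction in transiently transfected HepG2 cells, measured 24 h after dosing through RT-PCR and fluorescent capillary electrophoresis.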

The nature of assay [2]: ATG_PPRE_CIS: Attagene CIS-FACTORIAL HepG2 Assay for human Peroxisome Proliferator-activated Response Element (PPRE) (AID 2282958). The following applies: HepG2 PPRE cis-element reporter, Attagene transcription factor profiling; actives raise or lower the signal. In a few lines:
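After human HepG2 hepatoma cells were transiently transfected with cis-promoter reporter constructs, they were exposed to test chemicals for 24 hours. Reporter RNA was then reverse-transcribed, PCR-amplified, FAM-labeled, HpaI-digested and quantified by capillary electrophoresis.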

The nature of assay [3]: BSK_3C_TissueFactor: BioMAP Diversity Plus: 3C Assay for Tissue Factor Biomarker Activity (AID 2282997). Conditions: BioMAP 3C HUVEC, tissue factor biomarker readout; actives raise or lower the signal. In a few lines: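 Values derive from bidirectional curve fitting against DMSO of Tissue Factor ELISA signals, taken 24 h after dosing primary human umbilical vein endothelial cells.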

Assay [4] is described as follows: BSK_3C_uPAR: BioMAP Diversity Plus: 3C Assay for Urokinase-type plasminogen activator receptor (uPAR) Biomarker Activity (AID 2282998). Conditions: BioMAP 3C HUVEC, uPAR biomarker ELISA; actives raise or lower the signal. In a few lines:
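ELISA readout of uPAR on human vascular endothelium (umbilical vein primary cells), taken 24 h after chemical dosing. Increases and decreases are both fitted relative to DMSO vehicle.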

Assay [5] is described as follows: BSK_3C_VCAM1: BioMAP Diversity Plus: 3C Assay for Vascular cell adhesion molecule 1 (VCAM1) Biomarker Activity (AID 2282999). The following applies: BioMAP 3C HUVEC, VCAM1 ELISA, cytokine-stimulated; actives raise or lower the signal. The gist of the method:
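Human umbilical vein endothelial cells were dosed with compound for 24 h, after which cell-surface VCAM-1 was quantified by ELISA. Bidirectional curve fitting used DMSO as negative control and activity baseline.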

Assay [6] can be described thus: BSK_3C_Proliferation: Cell Proliferation Assessment in the BioMAP Diversity Plus: 3C Assay (AID 2283006). The following applies: primary human endothelial cells (HUVEC). In a few lines: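 Human umbilical vein endothelial cells were grown sub-confluent and exposed to chemical for 48 h, then fixed with 10% TCA and stained with 0.1% sulforhodamine B; absorbance at 560 nm gave relative cell number, fitted bidirectionally against DMSO baseline.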

Read-out in assay [7]: E-selectin (Homo sapiens) (UniProt P16581)
Description: BSK_3C_Eselectin: BioMAP Diversity Plus: 3C Assay for Eselectin Biomarker Activity (AID 2283015).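 For outcome: cell surface E-selectin protein quantified by ELISA 24 h after dosing.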 The following applies: primary human endothelial cells (HUVEC); actives raise or lower the signal. In a few lines: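 Human vascular endothelium from umbilical vein is exposed to test chemicals for 24 h. E-selectin levels are read by ELISA and compared with DMSO controls.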

Read-out in assay [8]: Interleukin-1 alpha (IL1a), IL1A (gene 3552)
Put plainly: BSK_BE3C_IL1a: BioMAP Diversity Plus: BE3C Assay for Interleukin-1 alpha (IL1a) Biomarker Activity (AID 2283016). Conditions: primary human bronchial epithelial cells; actives raise or lower the signal. In a few lines: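 Human primary bronchial epithelial cells (BE3C system) were dosed with compound and IL-1a measured by ELISA 24 h later. Activity was fitted bidirectionally against DMSO baseline; cytotoxicity was tracked in parallel cultures by SRB total-protein staining.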

Read-out in assay [9]: Plasminogen activator inhibitor-1 (PAI1), SERPINE1 (gene 5054)
Put plainly: BSK_BE3C_PAI1: BioMAP Diversity Plus: BE3C Assay for Plasminogen activator inhibitor-1 (PAI1) Biomarker Activity (AID 2283037). The following applies: primary human bronchial epithelial cells; actives raise or lower the signal. In a few lines: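 Human primary bronchial epithelial cells were exposed to chemical for 24 h, then PAI-1 was quantified by ELISA. Activity was fitted bidirectionally relative to the DMSO negative control baseline.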

Read-out in assay [10]: Tissue plasminogen activator (tPA), PLAT (gene 5327)
Put plainly: BSK_BE3C_tPA: BioMAP Diversity Plus: BE3C Assay for Tissue plasminogen activator (tPA) Biomarker Activity (AID 2283041).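 For outcome: tPA level quantified by ELISA one day after compound addition.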 The following applies: primary human bronchial epithelial cells; actives raise or lower the signal. In a few lines: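 Human primary bronchial epithelial cells were dosed with chemical and tPA biomarker levels measured by ELISA 24 hours later. Activity was fitted bidirectionally against DMSO as negative control and baseline.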

Read-out in assay [11]: serum amyloid A (SAA), SAA1 (gene 6288)
Description: BSK_CASM3C_SAA: BioMAP Diversity Plus: CASM3C Assay for serum amyloid A (SAA) Biomarker Activity (AID 2283049).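 Note: SAA protein level quantified by ELISA.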 The following applies: primary human coronary artery smooth muscle cells; actives raise or lower the signal.

Read-out in assay [12]: Thrombomodulin, THBD (gene 7056)
Description: BSK_CASM3C_Thrombomodulin: BioMAP Diversity Plus: CASM3C Assay for Thrombomodulin Biomarker Activity (AID 2283051).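 Note: thrombomodulin protein level measured by ELISA 24 h after dosing.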 Conditions: primary human coronary artery smooth muscle cells; actives raise or lower the signal.

Read-out in assay [13]: Macrophage colony-stimulating factor (MCSF), CSF1 (gene 1435)
Put plainly: BSK_hDFCGF_MCSF: BioMAP Diversity Plus: hDFCGF Assay for Macrophage colony-stimulating factor (MCSF) Biomarker Activity (AID 2283060). Conditions: primary human foreskin fibroblasts; actives raise or lower the signal. In a few lines:
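M-CSF levels, determined by ELISA, are taken at 24 h after dosing human skin fibroblasts. Responses in either direction are fitted with DMSO serving as the baseline.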

Read-out in assay [14]: Interleukin-1 alpha (IL1a), IL1A (gene 3552)
Description: BSK_KF3CT_IL1a: BioMAP Diversity Plus: KF3CT Assay for Interleukin-1 alpha (IL1a) Biomarker Activity (AID 2283070). Conditions: primary human keratinocytes with fibroblasts; actives raise or lower the signal. The gist of the method: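 Human keratinocyte plus foreskin fibroblast primary co-culture, sampled 24 h after chemical dosing. IL-1a measured by ELISA; responses fitted bidirectionally against DMSO baseline (negative control), so gain or loss of signal both count.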

Read-out in assay [15]: C-C motif chemokine 2 (Homo sapiens) (UniProt P13500)
Put plainly: BSK_KF3CT_MCP1: BioMAP Diversity Plus: KF3CT Assay for Monocyte Chemoattractant Protein 1 (MCP1/CCL2) Biomarker Activity (AID 2283073). The following applies: primary human keratinocytes with fibroblasts; actives raise or lower the signal. In a few lines: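 Keratinocytes and foreskin fibroblasts were co-cultured, dosed with chemical, and sampled 24 h later. MCP-1 was quantified by ELISA, and the endpoint was analyzed with bidirectional fitting using DMSO as negative control.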

Read-out in assay [16]: Matrix Metallopeptidase 9 (MMP9), MMP9 (gene 4318)
Description: BSK_KF3CT_MMP9: BioMAP Diversity Plus: KF3CT Assay for Matrix Metallopeptidase 9 (MMP9) Biomarker Activity (AID 2283074). The following applies: primary human keratinocytes with fibroblasts; actives raise or lower the signal. The gist of the method:
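Keratinocyte plus foreskin fibroblast human primary skin co-culture was dosed with chemical and MMP-9 was quantified by ELISA 24 h later. Bidirectional curve fitting used DMSO as negative control and activity baseline.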

Read-out in assay [17]: Interleukin-1 alpha (IL1a), IL1A (gene 3552)
Description: BSK_LPS_IL1a: BioMAP Diversity Plus: LPS Assay for Interleukin-1 alpha (IL1a) Biomarker Activity (AID 2283080). The following applies: primary human HUVEC with PBMC; actives raise or lower the signal. In a few lines: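 Measured: IL-1 alpha via ELISA at 24 h in LPS-activated human umbilical vein endothelium–PBMC co-culture. Baseline: DMSO, bidirectional fitting.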

Assay [18] in a line: BSK_LPS_PGE2: BioMAP Diversity Plus: LPS Assay for Prostaglandin E2 (PGE2) Biomarker Activity (AID 2283082). Conditions: primary human HUVEC with PBMC; actives raise or lower the signal. The gist of the method: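 HUVEC plus PBMC co-culture stimulated with LPS; secreted PGE2 quantified by ELISA 24 h after chemical dosing. Activity fitted bidirectionally against DMSO as negative control and baseline; parallel SRB total-protein staining served as cytotoxicity check.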

Read-out in assay [19]: Tumor necrosis factor (Homo sapiens) (UniProt P01375)
Put plainly: BSK_LPS_TNFa: BioMAP Diversity Plus: LPS Assay for Tumour Necrosis Factor alpha (TNFa) Biomarker Activity (AID 2283085). Conditions: primary human HUVEC with PBMC; actives raise or lower the signal. In a few lines:
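Human umbilical vein endothelial cells co-cultured with PBMC were exposed to test chemical and TNFa measured by ELISA 24 h after dosing. Bidirectional curve fitting was done relative to DMSO as negative control and baseline.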

A short description of assay [20]: BSK_SAg_PBMCCytotoxicity: PBMC Cytotoxicity Assessment in the BioMAP Diversity Plus: SAg Assay (AID 2283093).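 Note: PBMC viability measured as Alamar Blue reduction fluorescence at 546/580 nm; fitted both ways against DMSO so a hit may be loss or gain of signal.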 Conditions: primary human HUVEC with PBMC. In a few lines: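 Human umbilical vein endothelial cells co-cultured with PBMC; PBMC (75,000/well) pre-treated with compound 1 h, then activated with SEB and TSST-1 (20 ng/mL final each) for 90 h. Alamar Blue added 6 h, fluorescence 546/580 nm; bidirectional fit versus DMSO.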

Sequence of Tumor necrosis factor (Homo sapiens) (P01375 whole entry, looked up): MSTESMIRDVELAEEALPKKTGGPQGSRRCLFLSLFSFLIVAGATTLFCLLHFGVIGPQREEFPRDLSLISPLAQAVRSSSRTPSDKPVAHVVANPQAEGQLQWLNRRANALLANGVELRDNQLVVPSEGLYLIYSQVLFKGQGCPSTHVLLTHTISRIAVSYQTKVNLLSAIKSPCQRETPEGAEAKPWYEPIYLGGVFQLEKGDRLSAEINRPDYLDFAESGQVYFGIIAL
Sequence of E-selectin (Homo sapiens) (P16581 whole entry, looked up): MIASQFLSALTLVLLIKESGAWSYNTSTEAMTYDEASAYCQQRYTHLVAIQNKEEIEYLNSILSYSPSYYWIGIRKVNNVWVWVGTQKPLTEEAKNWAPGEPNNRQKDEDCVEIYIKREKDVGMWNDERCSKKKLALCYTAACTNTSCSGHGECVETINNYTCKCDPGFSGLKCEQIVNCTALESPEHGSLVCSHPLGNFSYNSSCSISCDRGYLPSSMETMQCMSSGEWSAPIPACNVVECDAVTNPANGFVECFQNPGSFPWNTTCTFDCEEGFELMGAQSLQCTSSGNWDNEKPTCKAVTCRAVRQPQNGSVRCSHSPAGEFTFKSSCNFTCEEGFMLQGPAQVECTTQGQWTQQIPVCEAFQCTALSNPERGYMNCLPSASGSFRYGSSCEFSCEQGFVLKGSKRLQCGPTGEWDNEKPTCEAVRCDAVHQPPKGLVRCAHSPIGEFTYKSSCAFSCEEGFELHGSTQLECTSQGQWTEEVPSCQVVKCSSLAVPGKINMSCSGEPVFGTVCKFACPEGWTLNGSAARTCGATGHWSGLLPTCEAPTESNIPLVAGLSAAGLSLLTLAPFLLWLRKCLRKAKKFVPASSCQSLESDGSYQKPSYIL
Sequence of Retinoic acid receptor alpha (Homo sapiens) (P10276 whole entry, looked up): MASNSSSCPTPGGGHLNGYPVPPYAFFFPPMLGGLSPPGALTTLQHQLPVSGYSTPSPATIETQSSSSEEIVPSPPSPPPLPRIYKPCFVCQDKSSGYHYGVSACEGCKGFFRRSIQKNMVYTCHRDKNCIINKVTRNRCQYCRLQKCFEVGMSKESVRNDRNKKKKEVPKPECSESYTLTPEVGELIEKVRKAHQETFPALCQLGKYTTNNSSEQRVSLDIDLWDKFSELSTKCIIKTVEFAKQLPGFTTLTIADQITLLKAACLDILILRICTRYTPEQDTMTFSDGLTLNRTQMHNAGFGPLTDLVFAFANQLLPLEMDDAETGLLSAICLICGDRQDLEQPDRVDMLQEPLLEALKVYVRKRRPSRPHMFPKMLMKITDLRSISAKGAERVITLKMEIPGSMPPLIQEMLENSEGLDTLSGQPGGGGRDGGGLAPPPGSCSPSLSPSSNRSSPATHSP

`O=C=Nc1ccccc1`: the result in [1] was inactive.
In the case of `CN(N=O)c1ccccc1`, the molecule was called inactive in assay [2].
Regarding `CC(C)C#N`, the molecule was classed as inactive in assay [1].
As to `C=CCN(CC=C)C(=O)C(Cl)Cl`, the result in assay [3], in assay [4], in assay [5], in [6], in assay [7] and in assay [8] was inactive. In addition, the outcome in assay [9], in [10], in [11], in [12], in [13] and in assay [14] was inactive. In addition, the outcome in assay [15], in assay [16], in [17], in assay [18], in assay [19] and in assay [20] was inactive.
For `CCc1cccc(C)c1N(C(=O)CCl)[C@@H](C)COC`, the molecule was classed as inactive in assay [1].
As to `CCc1cc(C)cc(CC)c1-c1c(OC(=O)C(C)(C)C)n2n(c1=O)CCOCC2`, the molecule was classed as inactive in assay [2], in assay [3], in [5], in assay [6], in assay [8] and in assay [12]. The result in assay [13], in assay [14], in [15], in assay [16], in assay [17] and in [18] was inactive. Moreover, the outcome in assay [19] and in assay [20] was inactive. Besides, the AC50 is 4 µM (active) in [4]; 5.7 µM (active) in assay [7]; 6.89 µM (active) in [9]; 5.24 µM (active) in [10]; 0.0822 µM (active) in [11].
For the molecule `COC(=O)COc1ccc(Cl)cc1Cl`, the result in assay [1] was inactive.
Regarding `C[N+](C)=CCl`, the outcome in assay [1] was inactive.
`CC1CCCC1.[C-]#[O+].[C-]#[O+].[C-]#[O+].[Mn]`: the molecule was called inactive in assay [1] and in assay [2].
In the case of `Clc1ccc(-c2ccccc2)cc1`, the outcome in [3], in [4], in [5], in [6], in assay [7] and in assay [8] was inactive. Also, the outcome in assay [9], in assay [10], in [11], in assay [12], in assay [13] and in [14] was inactive. The outcome in [15], in [16], in assay [17], in assay [19] and in assay [20] was inactive. Besides, the concentration at half-maximal activity (AC50) in [18] is 17.2 µM (active).
As to `CC(C)c1ccc(O)cc1`, the molecule was called inactive in [1] and in [2].
